Hit rate of the full screen: of about 100,000 compounds, about 930 (0.93%) were called active. Shown is part of a subset that was picked to be rich in actives. A number with no mark means an inactive call. No stated cut-off is given here; in the data, active means inhibition mostly above about 56% (no sharp cut-off); inactive means mostly below about 77%.
molecular target: Salicylate synthase (Mycobacterium tuberculosis (strain CDC 1551 / Oshkosh)) (UniProt P9WFX0); test: inhibitors of M. tuberculosis MbtI – biochemical, fluorescence intensity, primary screen (AID 493033); details: purified MbtI enzyme, fluorescence intensity read-out, hits give high values, concentration not given here
Sequence (P9WFX0 whole entry, looked up): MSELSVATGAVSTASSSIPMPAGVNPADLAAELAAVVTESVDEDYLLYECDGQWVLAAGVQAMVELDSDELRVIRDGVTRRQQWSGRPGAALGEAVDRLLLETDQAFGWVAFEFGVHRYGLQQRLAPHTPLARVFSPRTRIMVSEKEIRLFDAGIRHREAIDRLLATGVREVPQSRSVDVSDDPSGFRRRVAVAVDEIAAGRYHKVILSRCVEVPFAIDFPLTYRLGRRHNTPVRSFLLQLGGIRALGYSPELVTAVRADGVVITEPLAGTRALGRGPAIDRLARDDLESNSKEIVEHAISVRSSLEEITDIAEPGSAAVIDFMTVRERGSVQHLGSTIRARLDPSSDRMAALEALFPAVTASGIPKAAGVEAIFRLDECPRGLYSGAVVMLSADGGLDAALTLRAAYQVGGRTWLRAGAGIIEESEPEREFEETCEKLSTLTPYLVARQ

| Compound | inhibition |
| --- | --- |
| C=C(C)CNC(=S)N1CCNCC1 | -14.4% |
| Cc1cc(C)nc(NNC(=S)Nc2ccc(S(=O)(=O)N3CCOCC3)cc2)n1 | 54.5% |
| CCOC(=O)c1cc(S(=O)(=O)NC2CCCc3ccccc32)cn1C (stereo not given) | -4.15% |
| COc1cccc(C(=O)Nc2ccc(N3CCCC3)cc2)c1 | -7% |
| CC(=O)Oc1ccc(N(C(C)=O)S(=O)(=O)c2ccc(Cl)cc2)cc1 | -0.9% |
| CCn1c(O)c(/C=N/N=C2/C(=O)N(C)c3ccccc32)c(=O)n(CC)c1=S | 7.05% |
| O=C(CSc1ccc(Cl)cc1)N1CCc2ccccc21 | -9.4% |
| O=C(c1ccco1)N1CCN(C(=O)c2cnn(-c3ccccc3)c2-n2cccc2)CC1 | -6.6% |
| O=C1C=CC(=O)N1c1ccc(N2CCCCC2)cc1 | 99.7% (active) |
| COc1ccccc1C(=O)CSc1cccc[n+]1[O-] | -9.25% |
| CNCC(=O)Nc1ccc(OC)cc1 | -7.3% |
| Cc1ccc(Cl)cc1N1CCN(C(=O)/C=C/c2ccc(S(=O)(=O)NCc3ccco3)cc2)CC1 | 5.7% |
| CC(=O)OC1=C(Sc2ccc(Cl)cc2)C(=O)CCC1 | 59.8% (active) |
| Cc1cc(C)n(CCCN)n1 | -3.05% |
| Cc1noc(C)c1COc1ccc(C(=O)OCCN2C(=O)c3ccccc3C2=O)cc1 | -17.5% |
| O=C(O)CN1C(=O)/C(=C2/OC(=O)c3ccccc32)SC1=S | 13.1% |
| CC(C)n1nc(C(N)=O)c2ccccc2c1=O | 14.1% |
| COc1ccc(Cc2nnc(SCC(=O)Nc3ccc(S(=O)(=O)N4CCCCCC4)cc3)o2)cc1 | -15.5% |
| CN(C(=O)CSc1cccc[n+]1[O-])C1CCCCC1 | 2.9% |
| N#C/C(=C\c1cc2ccccc2nc1N1CCOCC1)C(=O)Nc1ccc2c(c1)OCCO2 | 12% |
| COc1cc(OC)cc(C(=O)NC(C(=O)N2CCC2)C(C)C)c1 (stereo not given) | -3.25% |
| OC1CCN(C(=S)Nc2ccccc2)CC1 | -8.65% |
| CCCN(CC1CC1)Cn1c(=S)sc2ccccc21 | 65.8% (active) |
| O=c1cc(-c2ccccc2)sc2ccc(Cl)cc12 | -0.1% |

| Compound | inhibition |
| --- | --- |
| O=c1[nH][nH]c(=O)c2cc(N3CCCC3)ccc12 | -10.9% |
| Cc1cccc(NC(=O)CCn2c(=O)oc3ccccc32)c1 | 3% |
| CC1=NOC(=O)C1C(c1cccc(Br)c1)c1c(C)[nH]n(-c2ccccc2)c1=O (stereo not given) | 98.3% (active) |
| C/C(=N/NC(=O)CCc1ccccc1)C1CC1 | -4.85% |
| COc1ccc(Cc2nnc(SC)[nH]c2=O)cc1 | 10.6% |
| O=C(OCC(=O)C12CC3CC(CC(C3)C1)C2)c1cccs1 | 13.6% |
| COc1cccc(N2C(=O)/C(=C/c3ccsc3)C(=O)NC2=S)c1 | 29.9% |
| Cc1ccc(OCc2n[nH]c(=S)n2C2CCCCC2)c2c1CCC2 | 70.4% (active) |
| COc1ccc(OC)c(NC(=O)CCN2CCC(C)CC2)c1 | -19.2% |
| COc1cccc(N2C(=O)C=CC2=O)c1 | 98.8% (active) |
| CNC(=O)Cc1nnc(-c2ccc(C)cc2)o1 | -6.1% |
| COc1ccc(OCCCC(=O)NNc2ccccc2)cc1 | -1.15% |
| COc1ccc(OC)c(NC(=O)CC(Cc2ccccc2OC)C(=O)O)c1 (stereo not given) | 2.1% |
| COc1ccccc1Nc1nc2c(S(=O)(=O)c3c(C)cc(C)cc3C)nnn2c2ccccc12 | 3.35% |
| NC1=NC(=O)C(Cc2cccc(Cl)c2)S1 (stereo not given) | 0.55% |
| O=C1CSC2=NC3=C(CCCC3=C3SCCCS3)C(c3ccccc3)N12 (stereo not given) | -4.55% |
| O=C(c1ccc(Cl)cc1)N1CCCC1 | -5.1% |
| CCN(CC)c1ccc2oc(=O)c(C)nc2c1 | 94.8% (active) |
| N#Cc1c(-c2c(O)[nH]c3ccccc23)c2c(-c3ccncc3)[nH]nc2oc1=N | -1.15% |
| O=C(NCCCN1CCCC1)C1CCN(c2nc3ccccc3n3cccc23)CC1 | -7.35% |
| CCOC(=O)c1c(N)sc2c1CCCS2 | 70.4% (active) |
| CCn1c(C(C)C)n[nH]c1=S | 2.75% |
| O=C(CSc1nccn1-c1ccc(F)cc1)Nc1ccccc1 | 9.1% |
| CC1=C(C(=O)OC2CCCC2)C(c2cc3c(cc2Cl)OCO3)C2=C(CCCC2=O)N1 (stereo not given) | 116% |

| Compound | inhibition |
| --- | --- |
| COc1ccc(-c2nc3sc(-c4ccc(OC)cc4)nc3s2)cc1 | 84.3% (active) |
| O=C1NC(=S)N(c2ccc(Br)cc2)C(=O)/C1=C/c1ccsc1 | 55.9% (active) |
| Cc1nc(Cc2nnc(SC/C(O)=C(\C#N)c3nc4ccccc4[nH]3)o2)cs1 | 25.6% |
| Cc1onc(-c2ccccc2)c1C(=O)Nc1cccc(C(F)(F)F)c1 | -4.15% |
| Oc1cc2c(cc1O)CN(C(=S)NCCc1ccc(Cl)cc1)CCC2 | 100% (active) |
| CCN(CC)c1ccc(C=C(C#N)C#N)c(OC(C)=O)c1 | -99.2% |
| O=C(NC1=NCCS1)c1ccccn1 | -4.65% |
| O=c1cc(CN2CCN(Cc3ccccc3)CC2)nc2sccn12 | 12% |
| CCOC(=O)CSc1cc(C)nc(SCC(=O)OCC)n1 | 7.15% |
| CCCCSC1=NC(C)(C)Nc2ccccc21 | -13.3% |
| CCCc1cc(=O)[nH]c(SCc2ccc(C#N)cc2)n1 | -3.9% |
| O=C(CNCc1ccc2c(c1)OCO2)NCc1ccc2c(c1)OCO2 | 7.9% |
| CC(C)(C)CNC(=S)NN | -14.9% |
| COc1cc(/C=C/C(=O)N2CCc3ccccc3C2)cc(OC)c1OC | -28.7% |
| Cc1ccc(-c2nnc(SCc3c(C)cc(C)cc3C)o2)cc1 | -3.75% |
| c1ccc(Cc2nn3c(Cn4cnc5ccccc54)nnc3s2)cc1 | 65.2% (active) |
| CCc1nc2cccnc2n1-c1ccc(CC(=O)NCCN2CCOCC2)cc1 | 2.4% |
| Oc1c(C(Nc2ccccn2)c2cccnc2)ccc2cccnc12 (stereo not given) | 28.4% |
| CC(C)Cn1nccc1N | -12% |
| Cc1occc1-c1nnc2sc(Cc3cccc4ccccc34)nn12 | 79.1% |
| CCOC(=O)c1cc(-c2ccccc2)no1 | -8.95% |
| Cc1noc(C)c1C(=O)c1c(C)[nH]n(-c2ccccc2)c1=O | 3.5% |

Reference: PubChem BioAssay AID493033 (ICCB-Longwood Screening Facility, Harvard Medical School, 2011)
